HCV inh: HCV inhibition; Potency, µM (titrated, usually from 41.8 µM), inactives show at the highest dose activity change, negative = inhibition, actives largely listed as inhibitors; AID 651820; Huh7.5.1 HCVcc-Cre infection, luciferase reporter, 44 h; hit rate 3.4% among 340,000
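Whole-lifecycle infectious HCVcc-Cre system; cells 1,000/well, compound then virus (~0.5 moi) added 4 h after plating, 44 h culture. Luciferase read 15 sec following 15 min substrate incubation, room temp.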
RE007 growth inh: less growth of the S. pombe RE007 Vpr strain | AID 651644 | S. pombe RE007 Vpr strain, BacTiter-Glo ATP luminescence, 24 h | hit rate 0.21% among 360,000 | Potency, µM (top dose mostly 92.2 µM), for inactives: at the top dose activity change, negative = less growth, actives largely listed as inhibitors; active = well fitted falling curve with a large enough effect; inconclusive = small, poorly fitted or top-dose-only effect; inactive = no such curve, though single readings can be large or run the other way; also: nearly all actives have a fitted effect of over 50% in size
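Fission yeast RE007 carrying one integrated HIV-1 vpr copy, seeded at OD 0.01 in PMG+AL medium with 23 nL pinned compound. Grown 24 h at 30 degrees; viability read by BacTiter-Glo luminescence after 5 min.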
MARV entry inh: blocks Marburg virus binding to or entry into cells | Marburg virus pseudotyped entry inhibition, cell reporter | Potency, µM (series often up to 37.8 µM), for the others: at the highest dose activity change, negative = inhibition, most hits filed as inhibitors | hit rate 1.8% among 300,000; calls by dose curve; tested in HEK293 cells
FMDV inh: foot and mouth disease virus antiviral activity. FMDV antiviral cell-based qHTS. Potency, µM (titrated, usually from 57.9 µM), without a hit: top-dose activity change, negative = inhibition, actives largely listed as inhibitors. hit rate 1.2% among 410,000; calls by dose curve; tested in HEK293T cells; also: read-out not given here; nearly all actives have a fitted effect of over 45% in size
LASV entry inh: Lassa virus entry inhibition. hit rate 1.2% among 300,000. Lassa virus pseudotype entry inhibition, cell reporter. Potency, µM (titrated, usually from 37.9 µM), for the others: at the top dose activity change, negative = inhibition, hits mostly inhibitors; calls by dose curve; tested in HEK293 cells; also: nearly all actives have a fitted effect of over 50% in size
Sm TGR inh: S. mansoni TGR enzyme inhibition. hit rate 3% among 360,000. Q962Y6. AID 485364. purified TGR, DTNB reduction, TNB absorbance 405 nm. Potency, µM (series often up to 114 µM), for the others: top-dose activity change, negative = inhibition, usual class: inhibitors; also: nearly all actives have a fitted effect of over 60% in size
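Kinetic colorimetric format: TGR-catalysed, NADPH-driven DTNB reduction monitored via TNB absorbance. Enzyme dispensed at 20 nM; compound exposure 15 min at room temperature before reaction start.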
The depositor's hits bear a star; ? = inconclusive; / = no result shown; [ ] = another dose, or the depositor's remark. The list is not random: actives were taken first. Their share in the collection is about 7.2%. Unless noted, calls follow the shape of the dose curve; as a rule, active = well fitted curve in the direction sought with a large enough effect; inconclusive = small, poorly fitted or top-dose-only effect, or another doubt; inactive = no such curve, though single readings can be large; an effect the other way counts as inactive or inconclusive. % is scaled to controls: 0 for no effect and ±100 for the full control effect; potency is read from the fitted curve at half-maximal effect.

SMILES	HCV inh	RE007 growth inh	MARV entry inh	FMDV inh	LASV entry inh	Sm TGR inh
Cc1ccc(-c2noc(CNC(=O)c3ccc(C)c(Cl)c3)n2)cc1	/	/	?	-22%	-7%[46.1 µM]	1%
O=C(CCl)N1CCCC1c1ccc2c(c1)OCCO2 (centres undefined)	?	-1%	?	-21%	-19%	3.5µM*
CCN(C(=O)CSc1nc(-c2ccc(C(C)C)cc2)no1)c1ccccc1	/	/	/	-25%	?	-5%
O=C(c1ccccc1)N1CCN(c2n[nH]c(=O)[nH]c2=O)CC1	9%	3%	/	-10%	/	-6%
O=c1n(-c2ccccc2)c(=O)n2n1CC[C@@H]1/C(=N/OC[C@@H](O)COCc3ccco3)[C@H]3O[C@H]3[C@@H](O)[C@@H]12	/	/	-23%[14.2 µM]	/	/	/
Cc1cccc(-c2noc(CN(C(C)C)S(=O)(=O)c3ccc(Br)cc3)n2)c1	/	/	7%[46.1 µM]	-15%	-16%[46.1 µM]	9%
CC(C)Cc1nc(N2CCC(C(N)=O)CC2)c2nnn(Cc3ccccc3)c2n1	-16%	-7%	-1%	30%	2%	4%
Cc1ccc(F)cc1CNC(=O)c1cc(COc2ccc3ncccc3c2)on1	2.8µM*	-9%	?	25µM*	?	-1%
COc1cc(-c2cc(N)n(S(=O)(=O)c3ccc(F)cc3)n2)cc(OC)c1OC	?	-9%	/	?	/	8%
CC(C)(C)OC(=O)CC[C@@H](C(=O)NCCCCCCCCCCC(=O)N1CCN(C(=O)OC(C)(C)C)CC1)n1cc(CCCCCNC(=O)OC(C)(C)C)nn1	-14%	1%	/	0%	/	-15%
CCN1CCc2c(sc(NC(=O)c3ccc(S(=O)(=O)N4CC(C)OC(C)C4)cc3)c2C(N)=O)C1 (centres undefined)	8%	-3%	/	-6%	/	12%
O=C(Nc1ccc2snnc2c1)Nc1cccc2ccccc12	10µM*	6%	?	21%	?	1%
COCCN1C(=S)N[C@@H](c2ccccc2)C(C(=O)OC)=C1C	/	/	/	/	/	32µM*
CCOC(=O)CSc1nc(Nc2ccc3c(c2)OCO3)c2ccccc2n1	?	3%	2%	?	-9%	5%
COC(=O)c1ccccc1NC(=O)COC(=O)/C=C/c1ccco1	-3%	10%	?	-6%	-9%	25µM*
CCN(CC)C1CC(=O)N(c2ccc(Br)cc2)C1=O (centres undefined)	20%	2µM*	?	1%	1%	7.1µM*
CCC(C(=O)Nc1cc(C)ccc1C)n1c(=O)c(C(F)(F)F)nc2ccccc21 (centres undefined)	/	/	/	-4%	26%[46.1 µM]	-5%
c1ccc2sc(C3(N4CCCCC4)CCCCC3)cc2c1	/	/	7.1µM*	-21%	?	/
Nc1ccc(-c2nc3ccccc3s2)cn1	25µM*	-15%	?	22%	/	7%
C=CS(=O)(=O)c1sc(Cl)c(N2CCOCC2)c1[N+](=O)[O-]	?	-25%	5µM*	25µM*	3.2µM*	0.1µM*
O=C(NC1CCCCC1)C(c1cccnc1)N(C(=O)CCl)c1cccc(Cl)c1 (centres undefined)	0.89µM*	12%	?	7.9µM*	?	4µM*
Cc1c(C(=O)N2CCCC(c3ccccc3)C2)sc2ncnc(NCCc3ccccn3)c12 (centres undefined)	/	/	/	-12%	/	/
c1ccc(N2CCN(Cc3ccnc4ccccc34)CC2)cc1	28µM*	-5%	?	-4%	-25%	-10%
COc1ccc(/C=N/c2oc(C)c(C)c2C#N)c(OC)c1	1%	7%	2%[46.1 µM]	6%	-20%	50µM*
CN(C)S(=O)(=O)c1cccc(NC(=O)c2cc3ccccc3o2)c1	?	16%[3.69 µM]	?	9%	1%	0%
SMILES	HCV inh	RE007 growth inh	MARV entry inh	FMDV inh	LASV entry inh	Sm TGR inh
CC(=O)Cc1cc(O)c2ccccc2c1OC(=O)c1ccccc1	-7%	3%	-19%[46.1 µM]	-16%	-26%[46.1 µM]	/
Nc1[nH]nc2nc3ccccc3cc12	18%	1%	?	8%	20%	-22%
Cc1ccccc1-n1c(=O)/c(=C/c2ccco2)s/c1=C(/C#N)C(=O)Nc1ccccc1	/	/	-28%	/	/	/
CCN1C(=O)c2ccc(C(=O)Nc3cccc(C(=O)O)c3)cc2C1=O	28%	?	16%	14µM*	-7%	0%
CN(C)S(=O)(=O)c1ccccc1C#N	2%	-8%	6%	/	23%	0%
NNC(=O)Cn1c2ccccc2c2ccccc21	2%	2%	1%[46.1 µM]	-4%	7%	12%
COc1cccc(OCC(=O)Nc2ccc(OC)c(OC)c2)c1	0.63µM*	-3%	2%[46.1 µM]	0%	0%	6%
Cc1nc(Nc2ccc(Cl)cc2Cl)sc1C(=O)Nc1ccccc1	10µM*	-11%	?	-6%	-15%	1%
O=C1CN(C(=O)COc2ccc(Cl)cc2)C(c2ccccc2)c2cc(Br)ccc2N1 (centres undefined)	/	/	-24%[46.1 µM]	-23%	?	3%
CCCc1nc2ccccc2c(C(=O)OCC(=O)NCc2ccco2)c1CC	?	11%	-22%	?	-24%	?
CCN(C(=O)C1CCCN(c2nc(-c3ccc(OC)cc3)no2)C1)c1ccccc1F (centres undefined)	?	2%	/	-18%	/	-2%
CC(CCCN1CCCC1)Nc1ccnc2cc(Cl)ccc12 (centres undefined)	?	-11%	3.5µM*	13%	5%[46.1 µM]	/
COc1cc(NC(=O)COc2cccc(OC)c2)cc(OC)c1	-21%	-15%	2%	/	9%	0%
COc1ccc(Br)cc1CN(C)CC(=O)Nc1cccc(S(=O)(=O)N2CCCC2)c1	8.9µM*	-19%	?	-5%	?	/
CN(C)CC(C)(O)c1ccc2c(c1)CN(C(=O)c1ccc(-n3cccn3)cc1)CCO2 (centres undefined)	/	/	/	-1%	/	/
CCC(CC)COC(=O)C1=C(C)NC(=O)NC1c1ccc2c(c1)OCO2 (centres undefined)	10µM*	1%	?	?	?	0%
CCOC(=O)c1cccc(NC2c3ccccc3C(=O)N2Cc2ccco2)c1 (centres undefined)	?	18%	/	13µM*	/	?
CN(C1=C(N2CCOCC2)C(=O)c2ccccc2C1=O)c1ccccc1	5%	?	-20%	0%	?	25µM*
COc1cc(/C=C2/NC(=O)N(Cc3ccccc3F)C2=O)cc(OC)c1O	-17%	6%	1%[46.1 µM]	-8%	?	14µM*
COc1ccc([C@H]2CC(=O)C=C(c3ccc(Oc4ccccc4)cc3)C2)cc1OC	5.6µM*	0%	/	?	/	5%
CCN1C(=O)C(=Cc2cccc(OC)c2Oc2ccc([N+](=O)[O-])cc2[N+](=O)[O-])SC1=S	4%	-14%	?	13µM*	?	-21%

Source: PubChem (National Center for Advancing Translational Sciences (NCATS))
